Experiment in all cases: DAPPL (digital affinity profiling via proximity ligation, sequencing); 10 mM Tris-HCl pH 7.5, 50 mM NaCl, 1 mM DTT, 4% glycerol, room temperature, 30 min; GST-TFs on glutathione beads, 16-mer random dsDNA library, 0.1% formaldehyde crosslink after washing; high values mean tight binding
One assay addresses T1, FLI1 (Homo sapiens, UniProt Q01543 1-452).
T1 sequence: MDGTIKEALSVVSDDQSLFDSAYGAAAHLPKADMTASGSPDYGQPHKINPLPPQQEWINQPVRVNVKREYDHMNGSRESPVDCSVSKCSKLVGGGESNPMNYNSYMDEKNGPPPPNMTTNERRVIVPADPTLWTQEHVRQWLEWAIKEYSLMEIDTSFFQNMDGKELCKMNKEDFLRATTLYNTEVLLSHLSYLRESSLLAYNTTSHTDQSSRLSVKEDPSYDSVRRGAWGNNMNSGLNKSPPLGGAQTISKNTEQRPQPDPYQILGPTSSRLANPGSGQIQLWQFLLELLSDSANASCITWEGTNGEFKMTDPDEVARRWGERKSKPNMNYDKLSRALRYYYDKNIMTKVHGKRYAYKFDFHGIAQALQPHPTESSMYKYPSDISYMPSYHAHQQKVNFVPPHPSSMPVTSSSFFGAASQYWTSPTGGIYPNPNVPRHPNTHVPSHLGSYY
As to conditions: protein: recombinant; tags: N-terminal GST; dsDNA, one strand shown. Summed up: (§1)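 In yeast, human transcription factors were expressed with a GST fusion, then pulled down on glutathione beads and given DNA barcodes. Pooled with a tag-only sample, they were exposed to 200 nmole of a 16-mer random double-stranded DNA library (Tris/NaCl/DTT/glycerol buffer, room temperature, 30 min), washed, crosslinked with 0.1% formaldehyde, proximity-ligated using BsaI/T4 ligase for 1 h at 37 °C, PCR-amplified and read on an Illumina NextSeq500. Each hexamer's frequency of reads for a factor, divided by the matching frequency for the tag-only sample, gives the binding signal.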

The target of a further assay is T2, ELK1 (Homo sapiens, UniProt P19419 1-428).
T2 sequence: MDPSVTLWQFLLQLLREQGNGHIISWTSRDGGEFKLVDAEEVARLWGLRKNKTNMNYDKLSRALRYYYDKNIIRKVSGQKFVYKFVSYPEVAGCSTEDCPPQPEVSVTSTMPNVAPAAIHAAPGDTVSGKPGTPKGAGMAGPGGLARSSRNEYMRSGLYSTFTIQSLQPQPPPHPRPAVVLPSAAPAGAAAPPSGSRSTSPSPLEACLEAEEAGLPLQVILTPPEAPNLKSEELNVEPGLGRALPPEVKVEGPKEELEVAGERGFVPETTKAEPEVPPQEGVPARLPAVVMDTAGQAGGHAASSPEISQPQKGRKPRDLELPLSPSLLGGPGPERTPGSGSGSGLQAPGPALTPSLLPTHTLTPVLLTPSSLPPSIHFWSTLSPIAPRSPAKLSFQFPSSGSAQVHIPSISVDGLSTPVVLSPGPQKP
As to conditions: protein: recombinant; tags: N-terminal GST; dsDNA, one strand shown. Summed up:
as §1

The target of the next assay is T3, GABPA (Homo sapiens, UniProt Q06546 1-454).
T3 sequence: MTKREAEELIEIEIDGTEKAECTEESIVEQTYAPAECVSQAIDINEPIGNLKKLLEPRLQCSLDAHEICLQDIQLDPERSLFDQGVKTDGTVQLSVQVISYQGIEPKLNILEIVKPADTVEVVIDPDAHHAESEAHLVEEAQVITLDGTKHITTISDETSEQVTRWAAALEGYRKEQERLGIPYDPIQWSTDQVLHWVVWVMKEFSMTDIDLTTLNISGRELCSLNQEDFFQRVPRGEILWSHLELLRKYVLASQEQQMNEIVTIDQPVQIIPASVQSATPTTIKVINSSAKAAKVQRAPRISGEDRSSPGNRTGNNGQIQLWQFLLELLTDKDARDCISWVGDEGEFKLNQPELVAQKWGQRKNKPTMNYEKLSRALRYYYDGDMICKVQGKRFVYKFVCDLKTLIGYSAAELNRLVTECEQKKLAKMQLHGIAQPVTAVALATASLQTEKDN
The following applies: protein: recombinant; tags: N-terminal GST; dsDNA, one strand shown. In short, it runs like this:
as §1

Another assay addresses T4, ERG (Homo sapiens, UniProt P11308 1-479).
T4 sequence: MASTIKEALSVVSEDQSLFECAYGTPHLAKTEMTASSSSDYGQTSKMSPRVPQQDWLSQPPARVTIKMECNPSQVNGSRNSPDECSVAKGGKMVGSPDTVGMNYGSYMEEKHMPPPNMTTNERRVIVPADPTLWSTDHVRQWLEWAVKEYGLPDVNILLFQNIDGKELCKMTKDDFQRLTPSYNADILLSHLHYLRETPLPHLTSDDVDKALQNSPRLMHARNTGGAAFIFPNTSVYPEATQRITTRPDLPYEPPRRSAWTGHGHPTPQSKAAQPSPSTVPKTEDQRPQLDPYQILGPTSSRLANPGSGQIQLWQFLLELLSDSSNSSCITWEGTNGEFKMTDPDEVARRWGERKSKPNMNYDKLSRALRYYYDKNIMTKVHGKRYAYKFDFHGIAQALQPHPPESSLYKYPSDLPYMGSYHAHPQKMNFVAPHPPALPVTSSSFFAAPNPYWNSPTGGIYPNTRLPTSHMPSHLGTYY
The following applies: protein: recombinant; tags: N-terminal GST; dsDNA, one strand shown. Summed up: as §1

In the next assay the target is ELF1 (Homo sapiens, UniProt P32519 1-619). The following applies: protein: recombinant; tags: N-terminal GST; dsDNA, one strand shown. In short, it runs like this:
as §1

The target in the next assay is T5, EHF (Homo sapiens, UniProt Q9NZC4 1-300).
T5 sequence: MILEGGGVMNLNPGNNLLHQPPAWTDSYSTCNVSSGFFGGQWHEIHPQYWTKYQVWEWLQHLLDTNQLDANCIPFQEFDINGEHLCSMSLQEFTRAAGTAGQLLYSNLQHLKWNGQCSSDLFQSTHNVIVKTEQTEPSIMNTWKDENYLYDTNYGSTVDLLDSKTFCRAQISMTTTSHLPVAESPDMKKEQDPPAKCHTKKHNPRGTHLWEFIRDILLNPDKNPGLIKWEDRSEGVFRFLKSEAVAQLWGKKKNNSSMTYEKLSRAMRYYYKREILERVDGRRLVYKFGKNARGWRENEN
As to conditions: protein: recombinant; tags: N-terminal GST; dsDNA, one strand shown. Summed up: as §1

The target of another assay is SPI1 (Homo sapiens, UniProt P17947 1-270). The following applies: protein: recombinant; tags: N-terminal GST; dsDNA, one strand shown. In short, it runs like this: as §1
A further assay has as its target SPIB (Homo sapiens, UniProt Q01892 1-262). As to conditions: protein: recombinant; tags: N-terminal GST; dsDNA, one strand shown. Summed up:
as §1

In a further assay the target is T6, FEV (Homo sapiens, UniProt Q99581 1-238).
T6 sequence: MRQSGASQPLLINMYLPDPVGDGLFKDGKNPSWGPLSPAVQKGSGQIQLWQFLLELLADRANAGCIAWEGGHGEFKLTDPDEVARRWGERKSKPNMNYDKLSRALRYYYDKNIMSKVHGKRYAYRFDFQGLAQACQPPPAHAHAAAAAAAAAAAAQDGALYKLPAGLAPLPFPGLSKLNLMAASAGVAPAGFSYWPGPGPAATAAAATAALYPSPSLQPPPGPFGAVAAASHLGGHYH
The following applies: protein: recombinant; tags: N-terminal GST; dsDNA, one strand shown. In short, it runs like this: as §1

The next assay deals with ETV5 (Homo sapiens, UniProt P41161 1-510). The following applies: protein: recombinant; tags: N-terminal GST; dsDNA, one strand shown. Summed up: as §1
ETV5, sequence (P41161 whole entry): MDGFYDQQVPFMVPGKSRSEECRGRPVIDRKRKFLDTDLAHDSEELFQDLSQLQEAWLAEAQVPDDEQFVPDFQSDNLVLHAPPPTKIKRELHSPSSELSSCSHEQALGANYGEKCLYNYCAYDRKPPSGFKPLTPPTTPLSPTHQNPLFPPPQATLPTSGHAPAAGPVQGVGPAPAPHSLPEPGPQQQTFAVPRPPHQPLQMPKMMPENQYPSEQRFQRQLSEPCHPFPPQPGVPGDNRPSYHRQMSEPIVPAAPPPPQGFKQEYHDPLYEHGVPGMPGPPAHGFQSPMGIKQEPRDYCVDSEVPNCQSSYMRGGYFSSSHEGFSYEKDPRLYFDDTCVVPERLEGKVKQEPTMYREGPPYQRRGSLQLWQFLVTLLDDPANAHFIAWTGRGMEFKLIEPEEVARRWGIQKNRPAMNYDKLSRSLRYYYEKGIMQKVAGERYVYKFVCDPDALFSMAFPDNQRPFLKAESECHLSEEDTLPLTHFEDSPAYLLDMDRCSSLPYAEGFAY
The target of a further assay is HSF1 (Homo sapiens, UniProt Q00613 1-529). As to conditions: protein: recombinant; tags: N-terminal GST; chain copies: 3; dsDNA, one strand shown. Summed up:
as §1

A further assay deals with T7, SPIC (Homo sapiens, UniProt Q8N5J4 1-248).
T7 sequence: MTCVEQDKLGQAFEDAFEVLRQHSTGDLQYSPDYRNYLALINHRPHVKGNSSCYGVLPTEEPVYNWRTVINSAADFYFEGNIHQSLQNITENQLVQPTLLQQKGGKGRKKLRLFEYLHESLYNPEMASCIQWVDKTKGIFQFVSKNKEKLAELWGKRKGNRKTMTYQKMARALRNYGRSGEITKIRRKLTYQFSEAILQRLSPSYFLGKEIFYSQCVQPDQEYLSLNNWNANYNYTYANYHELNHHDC
As to conditions: protein: recombinant; tags: N-terminal GST; dsDNA, one strand shown. Summed up:
as §1

Another assay addresses ELF4 (Homo sapiens, UniProt Q99607 1-663). As to conditions: protein: recombinant; tags: N-terminal GST; dsDNA, one strand shown. Summed up:
as §1

In another assay the target is T8, ELK4 (Homo sapiens, UniProt P28324-2 1-405).
T8 sequence: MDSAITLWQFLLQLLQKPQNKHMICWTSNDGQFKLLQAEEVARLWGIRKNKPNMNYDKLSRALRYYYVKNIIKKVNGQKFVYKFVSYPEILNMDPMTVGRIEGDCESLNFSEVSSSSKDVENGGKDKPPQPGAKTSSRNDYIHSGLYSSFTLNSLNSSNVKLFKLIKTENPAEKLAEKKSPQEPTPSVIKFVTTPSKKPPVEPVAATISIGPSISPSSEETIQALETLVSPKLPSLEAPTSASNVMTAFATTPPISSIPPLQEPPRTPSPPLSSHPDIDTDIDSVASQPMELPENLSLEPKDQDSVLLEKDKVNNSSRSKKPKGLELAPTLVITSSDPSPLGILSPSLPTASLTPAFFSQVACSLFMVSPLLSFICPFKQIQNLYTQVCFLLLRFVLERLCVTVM
As to conditions: protein: recombinant; tags: N-terminal GST; dsDNA, one strand shown. Summed up:
as §1

A further assay concerns the target T9, ETV2 (Homo sapiens, UniProt O00321 1-342).
T9 sequence: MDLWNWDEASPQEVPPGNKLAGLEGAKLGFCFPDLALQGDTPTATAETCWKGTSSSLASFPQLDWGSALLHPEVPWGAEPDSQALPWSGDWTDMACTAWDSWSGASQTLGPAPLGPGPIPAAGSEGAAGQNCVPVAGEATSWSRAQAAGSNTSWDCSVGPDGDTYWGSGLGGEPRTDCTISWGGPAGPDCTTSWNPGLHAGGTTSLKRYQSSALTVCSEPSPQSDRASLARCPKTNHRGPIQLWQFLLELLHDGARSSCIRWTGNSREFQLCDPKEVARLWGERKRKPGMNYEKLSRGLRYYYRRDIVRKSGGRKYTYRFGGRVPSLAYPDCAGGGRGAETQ
The following applies: protein: recombinant; tags: N-terminal GST; dsDNA, one strand shown. In short, it runs like this: as §1

A further assay deals with T10, ELF3 (Homo sapiens, UniProt P78545 1-371).
T10 sequence: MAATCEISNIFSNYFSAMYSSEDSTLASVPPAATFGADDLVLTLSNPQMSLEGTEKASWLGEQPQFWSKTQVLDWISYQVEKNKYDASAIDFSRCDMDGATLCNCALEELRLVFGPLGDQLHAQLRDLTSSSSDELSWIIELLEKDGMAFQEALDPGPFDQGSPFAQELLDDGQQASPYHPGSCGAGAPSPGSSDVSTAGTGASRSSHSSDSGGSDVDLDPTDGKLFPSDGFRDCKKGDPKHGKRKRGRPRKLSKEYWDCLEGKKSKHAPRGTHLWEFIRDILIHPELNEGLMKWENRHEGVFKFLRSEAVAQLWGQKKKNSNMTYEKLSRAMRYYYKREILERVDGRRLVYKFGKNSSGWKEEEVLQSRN
As to conditions: protein: recombinant; tags: N-terminal GST; dsDNA, one strand shown. Summed up: as §1

The target in a further assay is CRX (Homo sapiens, UniProt O43186 1-299). The following applies: protein: recombinant; tags: N-terminal GST; dsDNA, one strand shown. Summed up:
as §1

For another assay, the target named is ETV1 (Homo sapiens, UniProt P50549 1-477). As to conditions: protein: recombinant; tags: N-terminal GST; dsDNA, one strand shown. In short, it runs like this:
as §1

CRX, sequence (O43186 whole entry): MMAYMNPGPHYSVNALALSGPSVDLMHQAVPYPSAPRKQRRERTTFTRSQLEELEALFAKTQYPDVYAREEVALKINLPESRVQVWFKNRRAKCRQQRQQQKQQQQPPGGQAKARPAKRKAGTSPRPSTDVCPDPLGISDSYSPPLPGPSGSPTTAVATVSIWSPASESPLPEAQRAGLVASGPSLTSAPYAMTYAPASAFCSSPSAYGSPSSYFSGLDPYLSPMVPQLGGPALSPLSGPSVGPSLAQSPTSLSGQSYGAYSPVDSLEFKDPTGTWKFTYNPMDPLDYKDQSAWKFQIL
HSF1, sequence (Q00613 whole entry): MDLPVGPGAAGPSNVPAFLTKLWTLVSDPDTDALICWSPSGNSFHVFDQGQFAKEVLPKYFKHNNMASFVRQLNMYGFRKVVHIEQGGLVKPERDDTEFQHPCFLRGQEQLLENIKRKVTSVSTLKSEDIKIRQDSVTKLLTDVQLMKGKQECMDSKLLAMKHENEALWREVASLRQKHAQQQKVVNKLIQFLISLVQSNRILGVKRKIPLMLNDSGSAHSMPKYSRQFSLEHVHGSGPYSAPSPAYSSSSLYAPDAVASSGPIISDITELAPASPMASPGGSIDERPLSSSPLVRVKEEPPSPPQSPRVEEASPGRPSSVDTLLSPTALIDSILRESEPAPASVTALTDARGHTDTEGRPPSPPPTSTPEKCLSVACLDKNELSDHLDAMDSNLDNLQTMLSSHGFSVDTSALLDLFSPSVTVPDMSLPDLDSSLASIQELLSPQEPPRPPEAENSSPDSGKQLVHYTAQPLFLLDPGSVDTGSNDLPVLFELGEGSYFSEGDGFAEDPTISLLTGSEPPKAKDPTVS
ETV1, sequence (P50549 whole entry): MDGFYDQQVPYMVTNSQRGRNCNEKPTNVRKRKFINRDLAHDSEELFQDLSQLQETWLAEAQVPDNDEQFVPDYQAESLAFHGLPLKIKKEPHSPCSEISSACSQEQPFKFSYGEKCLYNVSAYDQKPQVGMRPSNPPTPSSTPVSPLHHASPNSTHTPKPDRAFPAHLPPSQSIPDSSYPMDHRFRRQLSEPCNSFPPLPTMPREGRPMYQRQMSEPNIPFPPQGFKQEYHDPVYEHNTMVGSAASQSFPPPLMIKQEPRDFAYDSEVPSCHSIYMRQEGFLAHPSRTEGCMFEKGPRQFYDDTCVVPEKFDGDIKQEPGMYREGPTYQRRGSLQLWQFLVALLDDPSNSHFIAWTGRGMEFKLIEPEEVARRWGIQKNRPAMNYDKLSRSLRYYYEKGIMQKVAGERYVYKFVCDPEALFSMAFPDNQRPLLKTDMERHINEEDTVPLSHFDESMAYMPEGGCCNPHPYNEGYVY
ELF4, sequence (Q99607 whole entry): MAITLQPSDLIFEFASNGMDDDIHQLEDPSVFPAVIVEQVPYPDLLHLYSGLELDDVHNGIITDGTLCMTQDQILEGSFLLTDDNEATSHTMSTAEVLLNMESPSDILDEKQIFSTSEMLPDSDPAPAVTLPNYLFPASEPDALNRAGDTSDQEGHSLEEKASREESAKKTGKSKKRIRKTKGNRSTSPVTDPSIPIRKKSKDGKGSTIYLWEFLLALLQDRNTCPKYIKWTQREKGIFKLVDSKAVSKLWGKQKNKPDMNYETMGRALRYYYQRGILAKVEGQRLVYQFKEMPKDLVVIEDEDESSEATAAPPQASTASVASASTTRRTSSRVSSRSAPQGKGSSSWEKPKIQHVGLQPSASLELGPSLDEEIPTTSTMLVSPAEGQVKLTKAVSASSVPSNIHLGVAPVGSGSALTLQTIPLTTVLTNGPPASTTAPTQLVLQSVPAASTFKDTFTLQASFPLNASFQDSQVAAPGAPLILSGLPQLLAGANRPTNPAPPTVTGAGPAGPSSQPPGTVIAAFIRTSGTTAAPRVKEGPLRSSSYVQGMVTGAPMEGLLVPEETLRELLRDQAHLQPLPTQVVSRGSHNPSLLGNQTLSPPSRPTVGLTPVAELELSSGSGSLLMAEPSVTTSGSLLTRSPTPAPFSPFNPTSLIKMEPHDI
ELF1, sequence (P32519 whole entry): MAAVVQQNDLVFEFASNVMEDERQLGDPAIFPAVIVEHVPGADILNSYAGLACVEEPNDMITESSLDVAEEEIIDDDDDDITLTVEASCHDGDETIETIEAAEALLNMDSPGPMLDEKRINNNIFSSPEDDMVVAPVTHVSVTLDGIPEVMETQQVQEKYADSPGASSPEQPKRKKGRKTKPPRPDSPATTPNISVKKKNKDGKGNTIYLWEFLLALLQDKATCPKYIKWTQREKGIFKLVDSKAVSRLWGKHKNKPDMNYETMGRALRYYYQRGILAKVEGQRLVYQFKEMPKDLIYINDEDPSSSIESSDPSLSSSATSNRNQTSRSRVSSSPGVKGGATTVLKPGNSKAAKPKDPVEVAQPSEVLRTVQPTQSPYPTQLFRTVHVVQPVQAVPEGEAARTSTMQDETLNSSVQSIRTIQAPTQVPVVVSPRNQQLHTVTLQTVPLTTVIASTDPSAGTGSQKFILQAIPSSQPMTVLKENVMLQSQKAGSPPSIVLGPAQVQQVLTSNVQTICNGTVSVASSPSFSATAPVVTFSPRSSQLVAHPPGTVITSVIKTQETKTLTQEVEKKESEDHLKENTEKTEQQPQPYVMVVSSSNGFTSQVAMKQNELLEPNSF
SPIB, sequence (Q01892 whole entry): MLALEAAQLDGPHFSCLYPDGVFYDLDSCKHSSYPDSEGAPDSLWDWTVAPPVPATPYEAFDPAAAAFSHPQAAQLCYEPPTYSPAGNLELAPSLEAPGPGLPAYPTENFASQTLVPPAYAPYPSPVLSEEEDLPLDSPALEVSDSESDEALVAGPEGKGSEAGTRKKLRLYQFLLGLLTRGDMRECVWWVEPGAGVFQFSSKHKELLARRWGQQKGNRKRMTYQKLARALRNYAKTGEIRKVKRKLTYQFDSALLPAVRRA

CCGAGC: the binding signal is 1.17 fold enrichment (6-mer frequency, TF over GST control) with FLI1; 1.25 fold enrichment (6-mer frequency, TF over GST control) in the assay with ELK1; 1.2 fold enrichment (6-mer frequency, TF over GST control) with GABPA; 1.11 fold enrichment (6-mer frequency, TF over GST control) with ERG; 1.15 fold enrichment (6-mer frequency, TF over GST control) with ELF1; 1.12 fold enrichment (6-mer frequency, TF over GST control) with EHF. Besides, the binding signal in the assay with SPI1 is 1.12 fold enrichment (6-mer frequency, TF over GST control); in the assay with SPIB it was 1.19 fold enrichment (6-mer frequency, TF over GST control); with FEV it was 1.18 fold enrichment (6-mer frequency, TF over GST control); in the assay with ETV5, 1.14 fold enrichment (6-mer frequency, TF over GST control); with HSF1, 1.13 fold enrichment (6-mer frequency, TF over GST control); with SPIC it was 1.26 fold enrichment (6-mer frequency, TF over GST control). For the same sequence, the binding signal was 1.09 fold enrichment (6-mer frequency, TF over GST control) in the assay with ELF4; 1.09 fold enrichment (6-mer frequency, TF over GST control) with ELK4; 1.35 fold enrichment (6-mer frequency, TF over GST control) with ETV2; 1.23 fold enrichment (6-mer frequency, TF over GST control) with ELF3; 1.01 fold enrichment (6-mer frequency, TF over GST control) with CRX; 1.02 fold enrichment (6-mer frequency, TF over GST control) with ETV1.

Values taken from article PMC7862700, “An all-to-all approach to the identification of sequence-specific readers for epigenetic DNA modifications on cytosine”.
